# Reference: paper PMC4552634, “A New Set of Chemical Starting Points with Plasmodium falciparum Transmission-Blocking Potential for Antimalarial Drug Discovery” (PLoS ONE, 2015)
# The campaign covered roughly 13,000 compounds. About 3,200 (25%) showed an effect of 50% or more. The list shows a part of the results.
# Test system: P. falciparum stage V gametocytes
# Design: BacTiter-Glo ATP luminescence viability of purified stage V gametocytes in 384-well plates, per cent inhibition versus DMSO
# Details: 48 h, 5 µM; inhibitor
row,SMILES,% Inhibition [%]
1,Cc1cc2ncn(-c3nccc(NCc4ccc(F)c(C)c4)n3)c2cc1C [TCMDC-135880],65.21
2,O=C(NCCc1ccc(O)cc1)n1c2ccccc2c2ccccc21 [TCMDC-138166],-0.5781
3,O=C(N[C@@H](CC1CCCCC1)C(=O)NC1CCCCCC1)c1ccc(O)c(-c2ccc(Cl)c(Cl)c2)c1 [TCMDC-140847],37.48
4,CN1CCCN(Cc2cccc(-c3cccc(NS(=O)(=O)c4cccc5cccnc45)c3)c2)CC1 [TCMDC-136482],22.96
5,CN1CCN(c2cc3c(cc2Cl)CCN3C(=O)Nc2ccc(NC(=O)c3ccc(C(F)(F)F)cc3)cc2)CC1 [TCMDC-139270],-10.1
6,COc1c(C2CCN(CCCCNC(=O)C=Cc3ccccc3C(F)(F)F)CC2)ccc2c1CCCC2 [TCMDC-135279],85.89
7,Cc1ccc(CN(Cc2ccc(C(=O)N(C)C)cc2)Cc2ccc3c(c2)OCCO3)cc1C [TCMDC-136617],24.15
8,CCCCCCNC(=O)C1Cc2c([nH]c3cc(Cl)ccc23)C2(CCN(Cc3ccccc3)CC2)N1 (stereo not shown) [TCMDC-141296],89.1
9,COc1ccccc1-n1c(-c2ccc3ccccc3c2)csc1=NC(=O)c1ccccc1 [TCMDC-125668],-1.763
10,Cc1ccc(S(=O)(=O)N(CCCN2CCN(C)CC2)Cc2csc(-c3ccc(CNCc4ccccc4)cc3)n2)cc1 [TCMDC-141602],64.23
11,CC(C)Cc1nc2nc(N)nc(N)c2cc1C(C)C [TCMDC-137930],2.497
12,CCN(CCCN1CCCCC1)c1cc(C)nc(Nc2ccc(C)cc2C)n1 [TCMDC-132445],14.07
13,Cc1cc2c(cc1C(F)(F)F)N(C(=O)Nc1cc(OCCN(C(C)C)C(C)C)cc(C(F)(F)F)c1)CC2 [TCMDC-140341],-56.2
14,COc1ccc2ccc(OC)c(CNCCCCCCNCc3c(OC)ccc4ccc(OC)cc34)c2c1 [TCMDC-137796],140.1
15,CC(NC(=O)c1cc(-c2ccccc2)nc2c1cnn2C(C)C)C1CC1 (stereo not drawn) [TCMDC-125054],5.318
16,CC[C@H]1CN2CC[C@@H]1C[C@H]2[C@H](O)c1cc(N2CCOCC2)nc2ccc(OC)cc12 [TCMDC-141416],-92.7
17,CC(=O)Nc1ccc(C(=O)Nc2ccc(-c3cccc(-c4nc5ccc(F)cc5[nH]4)c3)cc2)cn1 [TCMDC-136822],-42.62
18,O=C(NC1CCN(Cc2ccsc2)CC1)c1ccc(-c2cccc(C(F)(F)F)c2)s1 [TCMDC-134366],17.83
19,CC(=O)Nc1ncc(C(=O)Nc2cccc(-c3cccc(-c4nc5ccccc5[nH]4)c3)c2)s1 [TCMDC-136911],11.96
20,Cn1nc(-c2cccc(CNC3CCc4ccccc43)c2)c2cnc(NCCCN3CCCC3)nc21 (stereo not shown) [TCMDC-135034],78.32
21,Oc1cc2ccccc2cc1CNC1CCCCC1 [TCMDC-131977],-28.97
22,Cc1cccc2[nH]c(-c3ccc(-c4cccc(NC(=O)C(=O)c5cccn5C)c4)cc3)nc12 [TCMDC-136907],90.5
23,COc1ccc2ncc(F)c(CCN3CC(O)C(CNCc4ccc(F)cc4)C3)c2n1 (stereo not drawn) [TCMDC-136527],13.85

row,SMILES,% Inhibition [%]
1,Cc1cc(C(=O)NC2CCN(CC3(c4ccc(Cl)cc4)CCC3)CC2)on1 [TCMDC-124833],85.33
2,O=C(NCCCCCN1CCC(c2c[nH]c3ccccc23)CC1)Nc1ccc(Br)cc1 [TCMDC-139115],-28.65
3,Nc1nc(N)c2c(Oc3cccc(Cl)c3)cccc2n1 [TCMDC-137741],-2.704
4,C(=N\Nc1nccc2sc(-c3ccccc3)cc12)/c1cccnc1 [TCMDC-135190],-94.18
5,COCCCNC(=S)NN=C(C)c1ccccn1 [TCMDC-137907],93.04
6,CN1CCN(c2ccnc3ccc(NC(=O)Nc4ccc(-c5ccccc5)cc4)cc23)CC1 [TCMDC-139320],-2.633
7,Cc1cccc2[nH]c(-c3ccc(-c4cccc(CN5CCCC5CN)c4)cc3)nc12 (stereo not shown) [TCMDC-132993],21.61
8,Cc1cc(C(F)(F)F)cc(-n2ncc(-c3ccc(C(=O)NCc4ccccc4N)cc3)c2N)n1 [TCMDC-136658],-13.23
9,CC(C)c1ncc(-c2ccncc2)c(C2CCC(CNC(=O)c3ccncc3)CC2)n1 (stereo not drawn) [TCMDC-124824],1.29
10,N#CCCN1CCN(Cc2ccc(-c3ccc(-c4nc5ccc(F)cc5[nH]4)s3)cc2)CC1 [TCMDC-133861],-54.51
11,Cc1cccc2nc(-c3ccc(-c4ccc(CN5CCN(C6CCN(C)CC6)CC5)cc4)s3)[nH]c12 [TCMDC-133866],107
12,Cc1ccccc1C1CCN(C2CCC(NC(=O)/C=C/c3cccc(Cl)c3Cl)CC2)CC1 (stereo not shown) [TCMDC-133519],-94.66
13,Cc1cc(N(C)CCCN(C)C)nc(Nc2ccc(Br)cc2)n1 [TCMDC-136888],36.7
14,CN1CCN(c2ccc(-c3cccc(NC(=O)c4cccc([N+](=O)[O-])c4)c3)nn2)CC1 [TCMDC-125452],-8.078
15,NCCCN(Cc1ccc(Cl)c(Cl)c1)C(=O)Nc1ccc(Cl)c(Cl)c1 [TCMDC-139415],96.81
16,Cn1nc(-c2cccc(CN[C@@H]3CCc4ccc(O)cc43)c2)c2cnc(NC3CCCC3)nc21 [TCMDC-135032],-0.5073
17,CC(C)OC(=O)c1cccnc1SCC(=O)Nc1ccc(C(F)(F)F)cc1Cl [TCMDC-123575],-93.91
18,COc1ccc(-n2nc(C(=O)NCCC3=CCCCC3)c3ccccc3c2=O)cc1 [TCMDC-123609],10.78
19,COc1ccc(-c2ccc(NC(=O)c3ccc(C#N)cc3)cc2)cc1CNC(C)C [TCMDC-132518],25.16
20,Cc1nc(N)nc(N)c1OCCCCCCOc1ccccc1 [TCMDC-131354],-4.555
21,COc1ccc2nccc([C@@H](O)CN3CCC(NC(=O)/C=C/c4ccc5cc(C)[nH]c5c4)CC3)c2c1 [TCMDC-141041],-19.17
22,O=C(Nc1ccc(F)cc1)c1cnc(N2CCN(c3ccncc3)CC2)c(Cl)c1 [TCMDC-134599],47.6
23,CN1CCCN(Cc2cccc(-c3ccc(NS(=O)(=O)c4cccc5cccnc45)cc3)c2)CC1 [TCMDC-136481],100.2

row,SMILES,% Inhibition [%]
1,Cc1cc(-c2cc(Cl)ccc2Cl)no1 [TCMDC-131691],-15.9
2,CCOc1cc(C)ccc1C1CCN(CCCCNC(=O)c2cccc(-c3ccc(C(F)(F)F)cc3)c2)CC1 [TCMDC-138534],29.59
3,CCCn1cnc2cc(C(=O)Nc3ccc(-c4cccc(CN(C)C)c4)cc3)ccc2c1=O [TCMDC-132363],8.061
4,NCCCNc1nccc(N2CCc3ncnc(Nc4ccc(OCc5cccc(F)c5)c(Cl)c4)c3C2)n1 [TCMDC-135456],85.39
5,Oc1ccc(CCCNc2nc(NCc3cccc4ccccc34)nc(N3CCNCC3)n2)cc1 [TCMDC-133394],8.629
6,Cc1[nH]c2ccccc2c1C(=O)C(C)Sc1nnc(-c2ccccc2F)o1 (stereo not shown) [TCMDC-125312],68.46
7,O=[N+]([O-])c1cc(/C=N/Nc2nc3ccccc3[nH]2)ccc1O [TCMDC-139076],6.997
8,CCCCC#Cc1cnc2nc(N)[nH]c(=O)c2n1 [TCMDC-137943],7.746
9,Cc1[nH]nc2cc(Nc3nccc(Nc4ccc(Oc5ccccc5)cc4)n3)ccc12 [TCMDC-138573],32.4
10,O=C(NC1CC1)c1ccc(N2CCC(COc3cccc(F)c3)CC2)nc1 [TCMDC-134029],11.49
11,COc1ccc2nc(C)cc(NN=Cc3ccccc3Cl)c2c1 [TCMDC-142078],-47.04
12,CCNc1cc(C(=O)N[C@@H](Cc2ccccc2)[C@H](O)CNCc2cccc(OC)c2C)cc(N2CCCCS2(=O)=O)c1 [TCMDC-132413],37.46
13,COc1ccc(NC(=O)[C@H](CC(C)C)Nc2cc(C)nc(NCC3CCCCC3)n2)cc1 [TCMDC-134917],-43.94
14,CCCCC(=O)Nc1nonc1-c1ccc(OCC)c(OCC)c1 [TCMDC-125071],74.8
15,Cc1ccc(C2(C)CC(C)(C)N(C(=O)COc3ccc4ccccc4c3)c3ccccc32)cc1 (stereo not shown) [TCMDC-124089],-65.04
16,COc1ccc(Nc2nccc(N3CCC(NC(=O)C(C)c4ccc(Cl)cc4)C3)n2)cc1 (stereo not drawn) [TCMDC-133612],-10.01
17,Cc1[nH]c2ccccc2c(=O)c1Br [TCMDC-137427],12.8
18,CCN(CCO)Cc1ccc(-c2ccc(NS(=O)(=O)c3cccc4cccnc34)cc2)cc1 [TCMDC-136477],-29.46
19,CC(Cc1ccc(OCCOc2ccccc2)cc1)NCC(O)c1cccc(C(F)(F)F)c1 (stereo not drawn) [TCMDC-131510],16.36
20,COc1ccc(-c2ccc(NC(=O)c3ccc(Cl)cc3)cc2)cc1CN1CCNCC1 [TCMDC-133338],93.69
21,CCc1ccc(O)c(-c2cc(C(=O)Nc3cccnc3)[nH]n2)c1 [TCMDC-125321],-26.21
